Assay results: PubChem BioAssay AID588405 (Sanford-Burnham Center for Chemical Genomics, 2011)
Where “and” joins values, the source holds several entries; their conditions need not be identical. Equal entries are not always repeated. About 6,200 (1.7%) of roughly 360,000 compounds were called active.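 Rule for the calls: active = inhibition of at least 50% at 20 µM; inactive = the rest.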 The list comes from a sample in which actives are over-represented; it also holds similar structures and randomly drawn compounds. Some structures have more than one record in an assay (separate samples or runs), and their calls can disagree.

Experiment: inhibition of PEG-3 promoter activity – cell-based, HeLa, luciferase luminescence, primary screen (AID 588405)
Conditions: HeLa PEG-Prom luciferase reporter, overnight, at 20 µM, stronger effect = higher value

inhibition, active:
CCS(=O)(=O)N1CCC(N2CCN(c3ccccc3)CC2)CC1 52%
Cc1c(Cl)c([N+](=O)[O-])nn1Cc1ccc(C(=O)N/N=C\c2cc(Cl)ccc2O)o1 61.5%
COc1ccc2c(c1OC)C(=O)OC2Nc1nc(-c2ccccc2)cs1 (centres undefined) 104%
CCOC(=O)C1=C(CN2CCc3ccccc32)NC(=O)NC1c1ccc(Cl)cc1 (centres undefined) 61.5%
CC12CCC(C(=O)N(NC(=O)c3ccccc3O)C1=O)C2(C)C (centres undefined) 53.1%
O=C(/C=C/c1ccc(Cl)c([N+](=O)[O-])c1)c1ccc(O)cc1 104%
CCN1CCCC1CNC(=O)c1ccc2c(c1)NC(=O)/C(=C\c1ccccc1F)S2 (centres undefined) 56.9%
Cc1c(CN2CCC(CO)(CCOc3ccccc3)CC2)[nH]c2ccc(Cl)cc12 85.4%
CC(C)c1ccccc1OCC(O)CN(CC(O)COc1cccc2ccccc12)C(C)C (centres undefined) 110%
CC1CCCCC1NC(=O)/C(C#N)=C/C=C/c1ccccc1[N+](=O)[O-] (centres undefined) 111%
CCCCNc1c(-c2cccc(Sc3ccc(OC)cc3)c2)nc2ccccn12 92.9%
Cc1cccc(NC(=O)c2ccc([N+](=O)[O-])o2)c1 65.2%

inhibition, inactive:
COc1ccc(C2=NO[C@@H]3C(=O)N(Cc4ccccc4)C(=O)[C@H]23)cc1OC 21.8%
O=C(NC(c1ccc(Cl)cc1)c1cnccn1)C1CCN(Cc2ccc(Cl)cc2)CC1 (centres undefined) 6.83%
COC(=O)[C@@H]1C[C@@]2(O)[C@H](O)[C@H](O)[C@H](O)C[C@H]2N1Cc1ccc(C(C)(C)C)cc1 2.16%
Cc1cn([C@H]2C[C@H](O)[C@@H](/C=C/C(=O)NCCCc3ccccc3)O2)c(=O)[nH]c1=O 9.64%
CC1(c2ccccc2)NC(=O)N(CC(=O)Nc2cc(Cl)ccc2N2CCOCC2)C1=O (centres undefined) 2.35%
Cc1cccc(C)c1NC(=O)CN1CCN(c2ccc(F)cc2)CC1 5.77%
O=C(Nc1ccc(S(=O)(=O)N2CCOCC2)cc1)C1CCN(S(=O)(=O)c2ccc(Cl)cc2)CC1 20.9%
O=C(CCN1C(=O)[C@@H]2Cc3ccccc3CN2C1=O)NCc1ccccc1 4.93%
CC(=O)Nc1cccc(-c2ccnc3c2CC(C)(C(=O)NCc2ccccc2)O3)c1 (centres undefined) -22.6%
C/C(=N\NC(=O)c1ccccc1F)c1ccccn1 -1.8%
OC(c1ccccc1)c1nc(/C=C/c2ccc(C(F)(F)F)cc2)cs1 (centres undefined) 3.42%
CCOC(=O)c1c(-n2cnnn2)sc(C)c1C -0.91%
CC(CC(=O)O)C(=O)c1ccc(Cl)c([N+](=O)[O-])c1 (centres undefined) 1.7%
S=C(c1ccc(-c2ccccc2)o1)N1CCCCC1 -230%
COc1ccc(-c2coc3c(C(=O)NC(C)C)cccc23)c(C)c1 10.8%
Cc1ccc(-c2nc3ccc(Cl)cn3c2Cc2ccccc2)cc1 -130%
Cc1ccc(C(=O)N/C(=C\c2ccco2)C(=O)NC2CCS(=O)(=O)C2)cc1 (centres undefined) 16.9%
CC1(C(=O)NS(=O)(=O)c2cccc(OC(F)F)c2)CCN1C(=O)C1CC1 (centres undefined) -2.21%
CN(CCOc1ccc(CC2SC(=O)NC2=O)cc1)c1ccccn1 (centres undefined) -26.7% and -30.1%
COc1cccc(NC(=O)C2(C)CCN2Cc2ccccc2Cl)c1 (centres undefined) 12.9%
CN1OC[C@@H]2CN(C(=O)c3cccc4ccccc34)[C@H](c3ccc(N4CCCCC4)cc3)C[C@@H]21 1%
CC1(C(=O)Nc2cccc3c2CCCC3)CCN1C(=O)C1(c2ccccc2)CC1 (centres undefined) 11.5%
COC(=O)CC1=NN(c2ccccc2)C(=O)C1 5.53%
CN(C)C(CNC(=O)c1ccc(OCc2cn3ccccc3n2)cc1)c1ccco1 (centres undefined) -55.3%
CCc1nc2c(OCC(N)=O)cccn2c1N(C)C(=O)c1ccc(OC)cc1 -3.72%
CCCS(=O)(=O)NC(=O)C1(C)CCCN(C(=O)c2cccs2)C1 (centres undefined) 12.1%
CCOC(=O)CCCNC(=O)CN1C(=O)NC(CCc2ccccc2)C1=O (centres undefined) 1.97%
CCCS(=O)(=O)NC(=O)C1(C)CCN(C(=O)c2sccc2C)C1 (centres undefined) -4.46%
Cc1cc(C(=O)COC(=O)CNC(=O)c2ccc(F)cc2)c(C)n1Cc1ccco1 -257%
Cc1ccc2nc(-c3ccccc3)c(CC3CCCCC3)n2c1 -146%
CC1(C(=O)Nc2cccc3c2CCCC3)CCN1C(=O)CCc1ccc(Cl)cc1Cl (centres undefined) 36.2%
N/C(=N/O)c1cccn1Cc1ccccc1[N+](=O)[O-] 3.69%
CCN(c1ccccc1)S(=O)(=O)c1cccc(C(=O)NCc2ccccc2CN2CCOCC2)c1 -0.46%
COc1ccc(C(C#N)=C2C=CC(=NO)c3ccccc32)cc1 -114%
O=C(NCc1ccc(F)cc1)c1cc(C2CCCCN2C(=O)c2cccs2)on1 (centres undefined) 12.7%
CCCC[C@@H]1CN=C(N)N1CCc1cccc(F)c1 2.77%
O=C(Cc1ccc([N+](=O)[O-])cc1)Nc1ccc(C(=O)N2CCOCC2)cc1 -2.85%
O=C(Nc1ccc(F)cc1)C1CCCN(S(=O)(=O)c2ccc(-n3cnnn3)cc2)C1 (centres undefined) 24.8%
O=[N+]([O-])c1ccccc1/C=C/CN1CCC(O)CC1 10.2%
COc1ccc(C2CC(c3ccccc3)=NN2C(=O)CSc2nccc(=O)[nH]2)cc1 (centres undefined) -109%
O=C1CCC/C=C/C[C@@H](CC(=O)N(CCO)Cc2ccccc2)C(=O)NC[C@H](c2ccccc2)O1 -18.6%
Cc1cccc(NC(=O)Cn2cc(C(=O)c3ccco3)c3ccccc32)c1 8.59%
O=C(Nc1cccc([N+](=O)[O-])c1)N1CCc2ccccc2C1 -236%
O=C(NCc1cccnc1)c1cc(C2CCCCN2C(=O)CCc2ccccc2)on1 (centres undefined) -5.2%
CCOC(=O)C1=C(CN2CCc3ccccc32)NC(=O)NC1c1cccc([N+](=O)[O-])c1 (centres undefined) 43.4%
O=C1NC(c2ccccc2)=NC1(Nc1ccccn1)C(F)(F)F (centres undefined) -4.5%

inhibition, 22% (inactive) and 56% (active):
COc1cc(NC(=O)c2cncc(-c3ccc(C#N)cc3)c2)cc(C(=O)Nc2cccc(C(F)(F)F)c2)c1
